Test results reported in the supplement of paper PMC3334620.
Whole data set: some 33,000 sequences, median “E-score (-0.5 to 0.5)” near -0.017, cut for the highest 2% near 0.3. Many of the other results were omitted from the sample, so the highest values are more common in it than they were.

Target: T1, Sut1 (UniProt P53032)
T1 sequence: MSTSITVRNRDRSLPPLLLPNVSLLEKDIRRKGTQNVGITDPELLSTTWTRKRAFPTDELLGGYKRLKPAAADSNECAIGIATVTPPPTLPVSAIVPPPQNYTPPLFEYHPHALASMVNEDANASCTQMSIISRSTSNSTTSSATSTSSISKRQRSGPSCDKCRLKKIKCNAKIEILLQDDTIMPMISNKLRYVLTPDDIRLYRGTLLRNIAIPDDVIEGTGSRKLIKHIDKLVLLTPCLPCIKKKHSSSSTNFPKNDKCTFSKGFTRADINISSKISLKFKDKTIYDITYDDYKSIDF
Test: PBM E-score (8-mer binding enrichment) (E-score (-0.5 to 0.5)); higher = stronger / more preferred TF binding
Details: protein concentration: 200 nM; construct: GST-full length
Procedure: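 Universal 'all 10-mer' protein binding microarrays (Agilent AMADID 015681) probed with GST-tagged S. cerevisiae TFs (full-length or DBD) made by in vitro transcription/translation (PURExpress), about 100-200 nM. Bound TF was detected with fluorescent anti-GST. Each ungapped 8-mer (which stands for itself and its reverse complement) is scored by the PBM enrichment score (E-score), a modified Wilcoxon-Mann-Whitney statistic from -0.5 to +0.5, computed with the Universal PBM Analysis Suite. Scale: above 0.35 generally sequence-specific binding.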

| Sequence | PBM E-score |
| --- | --- |
| CGGTCGGA | 0.211 |
| GGAGTATA | 0.311 |
| TACGGACA | 0.282 |
| CGGGGCTC | 0.0261 |
| GCAGCTCC | 0.00727 |
| ACGGAGGA | 0.0201 |
| CAAGTTTA | 0.0197 |
| ACTCGGCT | -0.079 |
| GATCAAAC | -0.00328 |
| GTATAAAA | 0.317 |
| ATTGAATC | 0.00919 |
| TCCGGTAA | 0.384 |
| AATATAAA | 0.315 |
| AGTAGTGC | -0.185 |
| GGCTCCGA | 0.338 |
| TAGAATAA | 0.207 |
| ACCGGTAA | -0.0335 |
| AGCGGAGG | -0.201 |
| CTCCGGGA | 0.436 |
| CGTCAAGA | -0.239 |
| AGGCCATC | -0.149 |
| ATTGAAAT | 0.311 |
| CATCCGAA | 0.151 |
| AAGAAAAA | 0.319 |
| AGACGGCT | -0.121 |

| Sequence | PBM E-score |
| --- | --- |
| TCACCGGA | 0.397 |
| ACTGGACT | -0.107 |
| CCATTATA | 0.135 |
| GGGACAAC | -0.231 |
| ACTCCGCT | 0.452 |
| CTCCTAAG | -0.111 |
| TTATACAA | 0.326 |
| GACATCGC | -0.0981 |
| AGACTTTA | -0.111 |
| AGGAGCGA | -0.00713 |
| CCCCATAA | -0.104 |
| CTGTAATA | 0.218 |
| GCCGGACA | 0.273 |
| AGAACTCG | -0.03 |
| AGATGGCA | 0.0507 |
| ACCTTTGG | -0.287 |
| ACGGAGTG | 0.42 |
| CGGAATTA | 0.349 |
| AGAATTGG | 0.13 |
| GAGGCATA | 0.0426 |
| GCCGGCAA | 0.144 |
| CCAACTCA | -0.0222 |
| CTCGGAAG | 0.174 |
| CAAGCAAC | -0.124 |
| GTTTAGTA | 0.208 |

| Sequence | PBM E-score |
| --- | --- |
| AAGGCTAA | 0.0404 |
| CGGCCCAA | -0.116 |
| CTTAACAC | -0.122 |
| GATACTAA | 0.141 |
| TACAAATA | 0.303 |
| GGGAGTGA | -0.0284 |
| GGCCCTCA | -0.279 |
| CTTTTCTC | 0.107 |
| CAACCCCC | -0.266 |
| GATATATA | 0.247 |
| ATCTTATC | 0.154 |
| AACTCTGT | -0.0734 |
| TCCGGAGA | 0.409 |
| ACCAACCG | 0.0755 |
| AGTGCTCA | -0.105 |
| AACAGTCA | -0.138 |
| TTAGCCAA | -0.0233 |
| CTTTTGTA | 0.259 |
| CCTCCGCA | -0.205 |
| ACGGACAC | 0.0824 |
| ATTCCAAT | 0.161 |
| GGTTAATA | 0.163 |
| GCTCGATA | -0.105 |
| ATATACTA | 0.305 |
| GAAACTCA | 0.0707 |

| Sequence | PBM E-score |
| --- | --- |
| CACAACCA | 0.0851 |
| CATATATC | -0.0165 |
| TGGGTTAA | -0.0031 |
| GCTTCTTA | 0.0688 |
| ATCCGTGA | -0.119 |
| ATAAATAG | 0.295 |
| AAGGTCCG | 0.407 |
| CAATCGGA | 0.286 |
| ATCCGGCC | 0.135 |
| AAGGCCAG | -0.00339 |
| CTCCGGAC | 0.473 |
| ATCCGAGA | 0.198 |
| GCTATCAA | 0.119 |
| CTCCGAGA | 0.459 |
| AAATCCGC | -0.0542 |
| AATCGCAT | 0.0231 |
| AACTAGCG | -0.0241 |
| ACATTTAC | 0.168 |
| AGACCGCA | -0.0648 |
| ATCGATCA | 0.0202 |
| CTCGCCCC | -0.298 |
| CTCCGCGA | 0.35 |
| AGTTTATA | 0.335 |
| ATACAAAT | 0.312 |
| ATTATTAC | 0.278 |

| Sequence | PBM E-score |
| --- | --- |
| AGTCCATG | -0.00201 |
| TGATCGCA | -0.221 |
| GGTGAGAA | 0.137 |
| CAAAATTC | 0.308 |
| CAGTCCGG | 0.353 |
| ATCATTAG | 0.0427 |
| GGGTTAAC | 0.0764 |
| GCACCTTA | -0.00495 |
| CCACACGG | -0.0635 |
| AACCGGAC | 0.345 |
| ATTACATA | 0.154 |
| CATAAATA | 0.168 |
| AGGAGTAA | 0.0575 |
| AGTGTAGC | -0.123 |
| TCACCCCA | -0.0213 |
| AGAGAGCG | -0.0777 |
| AGGGGCCC | -0.217 |
| CGTGCAGA | -0.148 |
| GCAATTGC | -0.0673 |
| AGAGGCTC | -0.103 |
| CGCCAAAG | -0.237 |
| ACACCGGC | 0.0168 |
| GATAATTA | 0.216 |
| GCGTCTAA | -0.155 |
| AAAGTCAG | 0.00828 |

| Sequence | PBM E-score |
| --- | --- |
| CCCGATTC | 0.0897 |
| AATCGGAC | 0.338 |
| CACCCCGA | 0.134 |
| AACGGAGA | 0.359 |
| CGGAGCCC | 0.183 |
| ACCCATGA | -0.124 |
| CTCGGATC | 0.204 |
| TATGAGGA | -0.0297 |
| GAATATAA | 0.153 |
| ATGCATAC | -0.0233 |
| CTACACAG | -0.108 |
| GATTCGGA | 0.385 |
| GGAGTAGA | 0.318 |
| CACTCCGC | 0.367 |
| GACCGGAA | 0.179 |
| ATTTAATC | 0.307 |
| CGTGAAGA | -0.026 |
| CAGCTGAA | -0.109 |
| CCTCCGCC | -0.221 |
| ATTTTCGC | 0.0665 |
| CATTATAC | 0.151 |
| ATACGGTG | 0.0347 |
| AACAAGTT | 0.132 |
| CACTCCGA | 0.471 |
| CACGTGCC | -0.186 |

| Sequence | PBM E-score |
| --- | --- |
| ACTACAAC | 0.266 |
| AGGACTGA | -0.109 |
| ATCCGCAA | -0.0823 |
| AGGGGTAT | -0.217 |
| ATGAGTCA | -0.0351 |
| GAATATGA | 0.0941 |
| CGGAATAC | 0.325 |
| GAGCCACC | -0.264 |
| GGTCCGAC | 0.24 |
| CAATTTCA | 0.00344 |
| GGATTTCA | 0.117 |
| GGGACATA | -0.0931 |
| ACGGTCCT | -0.258 |
| CAATATTA | 0.296 |
| AACTAGGA | 0.0329 |
| CCCCCGAG | -0.343 |
| ATACGGAG | 0.362 |
| ATACAATA | 0.299 |
| GTCCGGGA | 0.413 |
| ATACAAAG | 0.119 |
| GTTGTTGA | 0.0996 |
| GTATAACA | 0.215 |
